Bioassay records deposited in PubChem BioAssay by National Center for Advancing Translational Sciences (NCATS).
JMJD2A Tudor – JMJD2A Tudor domain (human) inhibition; 4.4% of 390,000 active; Potency, µM (doses to about 114 µM), for inactives: at the top dose activity change, negative = inhibition, usual class: inhibitors; O75164; AlphaScreen JMJD2A-Tudor / H3K4me3 peptide binding; AID 504339; also: % is scaled to controls: 0 for no effect and ±100 for the full control effect; nearly all actives have a fitted effect of over 50% in size
BAZ2B block – BAZ2B (human) inhibition; 4.4% of 360,000 active; AID 504333; Q9UIF8; AlphaScreen BAZ2B-H3K14Ac peptide displacement; Potency, µM (titrated, usually from 114 µM), without a hit: top-dose activity change, negative = inhibition, usual class: inhibitors; also: % is scaled to controls: 0 for no effect and ±100 for the full control effect; nearly all actives have a fitted effect of over 60% in size
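In this displacement format the biotinylated H3(5-23) peptide acetylated at Lys14 serves as ligand at 50 nM, with BAZ2B at 50 nM in PBS pH 7.4 containing 0.01% Tween-20. Donor and acceptor beads are 10 ug/mL final.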
HP1b chromo inh – inhibitors of HP1-beta chromodomain binding to methylated histone tails | AlphaScreen HP1-beta / biotin-H3K9me3 peptide binding | P83916 | Potency, µM (highest dose often 114 µM), without a hit: at the top dose activity change, negative = inhibition, hits mostly inhibitors | 0.56% of 390,000 active; also: nearly all actives have a fitted effect of over 70% in size
Target sequence (P83916 whole entry, looked up): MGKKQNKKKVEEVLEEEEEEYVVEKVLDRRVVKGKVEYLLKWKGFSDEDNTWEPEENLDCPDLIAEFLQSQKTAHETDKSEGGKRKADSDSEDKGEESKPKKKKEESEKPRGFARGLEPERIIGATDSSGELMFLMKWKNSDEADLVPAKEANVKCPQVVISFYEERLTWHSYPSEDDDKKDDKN
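AlphaScreen: HP1-beta (50 nM) preformed 30 min with biotin-H3(1-18)K9me3 peptide (50 nM) in PBS pH 7.4, 0.01% Tween-20. Compound added for 30 min at RT, then streptavidin donor/nickel chelate acceptor beads (10 ug/mL) for 30 min.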
VDR inhibitor – vitamin D3 receptor (human) inhibition; P11473; VDR-SRC2-3 peptide fluorescence polarization, 2 h; Potency, µM, for the others: max response, negative = inhibition, usual class: inhibitors; 0.93% of 400,000 active; AID 504847; also: % is scaled to controls: 0 for no effect and ±100 for the full control effect
Target sequence (P11473 whole entry, looked up): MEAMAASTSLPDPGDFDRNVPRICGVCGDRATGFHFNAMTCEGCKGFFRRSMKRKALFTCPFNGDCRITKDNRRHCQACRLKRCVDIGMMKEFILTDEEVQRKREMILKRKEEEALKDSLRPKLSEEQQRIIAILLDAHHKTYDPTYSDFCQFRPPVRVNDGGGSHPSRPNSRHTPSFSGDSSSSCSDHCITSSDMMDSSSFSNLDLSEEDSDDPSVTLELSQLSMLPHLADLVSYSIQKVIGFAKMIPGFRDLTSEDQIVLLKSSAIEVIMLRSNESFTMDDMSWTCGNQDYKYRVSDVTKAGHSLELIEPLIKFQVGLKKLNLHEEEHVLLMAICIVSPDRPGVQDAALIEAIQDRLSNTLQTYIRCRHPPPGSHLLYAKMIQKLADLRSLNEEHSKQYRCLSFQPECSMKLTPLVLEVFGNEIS
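After 23 nl compound addition and a short centrifugation, plates sat for 2 hours at ambient temperature; polarization of fluorescence then indicated loss of VDR binding to peptide SRC2-3.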
L3MBTL1 inh – inhibitors of human L3MBTL1 | Q9Y468 | AlphaScreen L3MBTL1–H3K9me1 peptide binding | Potency, µM (titrated, usually from 57.1 µM), for inactives: at the top dose activity, negative = inhibition, most hits filed as inhibitors | 0.66% of 230,000 active | AID 485360; also: % is scaled to controls: 0 for no effect and ±100 for the full control effect; nearly all actives have a fitted effect of over 60% in size
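Read-out is AlphaScreen signal from streptavidin donor and nickel chelate acceptor beads (10 ug/mL final each) bridging L3MBTL1 (50 nM) and biotinylated K9-monomethylated H3(1-15) peptide (75 nM), after 30 min compound exposure at room temperature.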
PLK1 PBD inh – PLK1 (human) polo-box domain binding inhibition. Potency, µM, inactives show max response, negative = inhibition, actives largely listed as inhibitors. 2.8% of 360,000 active. Plk1 PBD binding of FITC phosphopeptide, fluorescence polarization; also: series mostly up to about 57 µM; % is scaled to controls: 0 for no effect and ±100 for the full control effect; nearly all actives have a fitted effect of over 65% in size
Starred values were filed as active, the others as inactive; ! = not confirmed by another sample; [ ] = remark or other dose. A selection: hits, their analogues and other compounds. The true share with any hit is near 6.9%. Calls follow the shape of the dose curve; as a rule, active = well fitted curve in the direction sought with a large enough effect; inconclusive = small, poorly fitted or top-dose-only effect, or another doubt; inactive = no such curve, though single readings can be large; an effect the other way counts as inactive or inconclusive. Potency is read from the fitted curve at half-maximal effect.

What do the screens show for `CN1CCN(c2ccc(N)cc2Cl)CC1`?
JMJD2A Tudor: inconclusive; BAZ2B block: inconclusive; HP1b chromo inh: 28µM*; VDR inhibitor: inconclusive; PLK1 PBD inh: 15µM*

Results for CCCC12CN3CC(CCC)(CN(C1)C3c1ccccn1)C2=O (configuration not stated) ?
JMJD2A Tudor: 25µM*; BAZ2B block: 20µM*; HP1b chromo inh: 33%; VDR inhibitor: 1%; PLK1 PBD inh: 0%

How did Cc1ccccc1-n1c(/C=C/c2ccc(N(C)C)cc2)nc2ccccc2c1=O do in these assays?
JMJD2A Tudor: 22µM*; BAZ2B block: 22µM*; HP1b chromo inh: 25%; VDR inhibitor: -18%

What do the screens show for `CCOC(=O)[C@]12Cc3cc(OC)ccc3[C@H]1N(CC(=O)OC)C(=O)c1cc(OC)ccc12`?
PLK1 PBD inh: 13µM*

Results for CC(NS(=O)(=O)c1ccc(CCC(=O)N2CCN(C)CC2)cc1)c1ccccc1 (configuration not stated) ?
JMJD2A Tudor: -17%; BAZ2B block: 4%; HP1b chromo inh: 24%; VDR inhibitor: 4%; PLK1 PBD inh: -1%

What do the screens show for `CN1C(=O)/C(=C/C=C/c2ccco2)C(=O)NC1=S`?
JMJD2A Tudor: inconclusive; BAZ2B block: 32µM*; HP1b chromo inh: 11µM*; VDR inhibitor: inconclusive; PLK1 PBD inh: inconclusive

Results for Cc1c(N=Cc2c(O)n(C)c(=O)[nH]c2=O)c(=O)n(-c2ccccc2)n1C ?
JMJD2A Tudor: -20%; BAZ2B block: -1%; HP1b chromo inh: 25%; VDR inhibitor: -16%; L3MBTL1 inh: -3%; PLK1 PBD inh: -10%

Results for O=C1NC(=S)N(c2ccc(F)cc2)C(=O)/C1=C/c1ccco1 ?
BAZ2B block: 1.8µM*; L3MBTL1 inh: -94%

Results for COC(=O)/C(C)=C\CC12OC(C)(C)C3CC(C=C4C(=O)c5c(OC)c6c(c(CC=C(C)C)c5OC431)OC(C)(CCC=C(C)C)C=C6)C2=O (configuration not stated) ?
VDR inhibitor: 2µM*

How did O=C(N/N=C\C1C(=O)NC(=S)N(c2ccccc2)C1=O)c1ccc(O)cc1 (configuration not stated) do in these assays?
JMJD2A Tudor: 79µM*; BAZ2B block: 25µM*; HP1b chromo inh: 22%; VDR inhibitor: 5%; PLK1 PBD inh: -24%

How did C=CCn1c(CSc2ccccc2[N+](=O)[O-])n[nH]c1=S do in these assays?
JMJD2A Tudor: 8.9µM*; BAZ2B block: 40µM*; HP1b chromo inh: inconclusive; VDR inhibitor: inconclusive; PLK1 PBD inh: 12µM*

What do the screens show for `C(=C\c1ccccc1)/CN1CCN(CCOC(c2ccccc2)c2ccccc2)CC1`?
VDR inhibitor: -10%

What do the screens show for `O=C(Cn1c(=O)n(CC2CCC(C(=O)NCCc3ccccc3)CC2)c(=O)c2ccccc21)Nc1cccc(F)c1` (configuration not stated)?
JMJD2A Tudor: 56µM*; BAZ2B block: -1%; HP1b chromo inh: 11%; VDR inhibitor: -17%

How did O=C1NC(=O)N(c2ccc3c(c2)OCO3)C(=O)/C1=C/c1cccs1 do in these assays?
JMJD2A Tudor: -35%; BAZ2B block: -16%; HP1b chromo inh: 19%; VDR inhibitor: 79µM*; PLK1 PBD inh: 2.1µM*

How did CCOC(=O)c1ccc(NC(=O)c2c(O)[nH]c(=O)[nH]c2=O)cc1 do in these assays?
JMJD2A Tudor: -11%; BAZ2B block: inconclusive; HP1b chromo inh: 20%; VDR inhibitor: -8%; L3MBTL1 inh: 7.1µM*; PLK1 PBD inh: -2%

How did CCOc1ccc(N2C(=O)NC(=O)/C(=C\c3ccc(N4CCCCC4)o3)C2=O)cc1 do in these assays?
JMJD2A Tudor: -14%; BAZ2B block: -7%; HP1b chromo inh: -4%; VDR inhibitor: 1%; L3MBTL1 inh: 8%; PLK1 PBD inh: 80%

What do the screens show for `COc1ccc(CCn2c(O)c(C=NCc3cccnc3)c(=O)[nH]c2=O)cc1OC`?
JMJD2A Tudor: 2%[11.4 µM]; BAZ2B block: -3%; HP1b chromo inh: -12%; VDR inhibitor: -12%; L3MBTL1 inh: 10%; PLK1 PBD inh: 27µM*

Results for CC[C@]1(O)CC[C@H]2[C@@H]3CCC4=CCCC[C@@H]4[C@H]3CC[C@@]21C ?
VDR inhibitor: -20%

What do the screens show for `O=C1NC(=S)N(c2ccc(F)cc2)C(=O)/C1=C\c1ccoc1`?
JMJD2A Tudor: 3.2µM*; BAZ2B block: 14µM*; HP1b chromo inh: 5.6µM*; VDR inhibitor: inconclusive; PLK1 PBD inh: 2.7µM*

What do the screens show for `CC(Oc1ccc(Cl)cc1Cl)C(=O)Nc1ccc(S(=O)(=O)Nc2cnc3ccccc3n2)cc1` (configuration not stated)?
JMJD2A Tudor: -27%[11.4 µM]; BAZ2B block: -4%; HP1b chromo inh: inconclusive; VDR inhibitor: -29%; L3MBTL1 inh: -24%; PLK1 PBD inh: 13µM*

How did Cc1ccc(-n2ncc(C(=O)N3CCN(c4ccc(Cl)cc4)CC3)c2C2CCN(C(=O)OC(C)(C)C)CC2)c(C)c1 do in these assays?
JMJD2A Tudor: inconclusive; BAZ2B block: -22%[57.1 µM]; HP1b chromo inh: -3%; VDR inhibitor: 3%

How did CCC1C2CC3C4N(C)c5ccccc5[C@]45CC(C2C5O)N3C1O (some centres not stated) do in these assays?
VDR inhibitor: 4%

How did CCN1C[C@]2(C)CC[C@H](OC)[C@@]34[C@@H]2[C@H](OC(C)=O)[C@]2(OCO[C@@]25C[C@@H](OC)[C@@H]2C[C@@]3(O)[C@H]5[C@@H]2OC)[C@H]14 do in these assays?
VDR inhibitor: -6%

How did COC(=O)[C@H]1[C@H]2C[C@@H]3c4[nH]c5cc(OC)ccc5c4CCN3C[C@H]2C[C@@H](OC(=O)/C=C/c2cc(OC)c(OC)c(OC)c2)[C@@H]1OC do in these assays?
JMJD2A Tudor: 28µM*; BAZ2B block: inconclusive; HP1b chromo inh: -22%; VDR inhibitor: 36%; L3MBTL1 inh: inconclusive; PLK1 PBD inh: 7%

How did Cc1cc(C)nc(N/N=C/C2=C(O)CC(c3ccccc3)CC2=O)n1 (configuration not stated) do in these assays?
BAZ2B block: 22µM*

How did Cc1cc(C(=O)OCC(=O)NC(=O)c2cccn2C)c2ccccc2n1 do in these assays?
JMJD2A Tudor: 11%; BAZ2B block: 18%; HP1b chromo inh: 13%; VDR inhibitor: 11%; L3MBTL1 inh: -13%; PLK1 PBD inh: 5%

Results for CC(C)(COC(=O)C(c1ccccc1)c1ccccc1)CN1CCOCC1 ?
JMJD2A Tudor: 106%; HP1b chromo inh: 82%; VDR inhibitor: 4%; PLK1 PBD inh: -11%

How did Cc1cc(/C=C2\C(=O)NC(=O)N(c3ccc(Cl)cc3)C2=O)c(C)n1-c1sc2c(c1C#N)CCCC2 do in these assays?
JMJD2A Tudor: -34%; BAZ2B block: inconclusive; HP1b chromo inh: 0%; VDR inhibitor: inconclusive; L3MBTL1 inh: -17%; PLK1 PBD inh: 1.2µM*

How did [Cl][In]([Cl])[Cl] do in these assays?
VDR inhibitor: 20%

Results for Cc1cc(C)n(-c2nc3nonc3nc2Nc2cccc(C)c2C)n1 ?
JMJD2A Tudor: -19%; BAZ2B block: -1%; HP1b chromo inh: 44%; VDR inhibitor: -13%; L3MBTL1 inh: 3%; PLK1 PBD inh: -1%

Results for CN1C(=O)C(C2c3ccccc3C(=O)N2Cc2ccc([N+](=O)[O-])cc2)C(=O)N(C)C1=O (configuration not stated) ?
JMJD2A Tudor: -25%; BAZ2B block: -11%; HP1b chromo inh: 56%; VDR inhibitor: 2%; L3MBTL1 inh: 7%; PLK1 PBD inh: -6%

Results for CCC1CO/C(=C(\C(Cl)=C(Cl)Cl)[N+](=O)[O-])N1Cc1ccc(Cl)nc1 (configuration not stated) ?
JMJD2A Tudor: -28%; BAZ2B block: 79µM*; HP1b chromo inh: 20%; VDR inhibitor: 7%; PLK1 PBD inh: -11%
